The source of these data is ChEMBL document CHEMBL3988442, “University of Dundee, Small-Polar-MMV Screening Library” (2021).

For one experiment, the system named is Trypanosoma cruzi. In words: Trypanosoma cruzi phosphomannomutase and mannose-1-phosphate guanylyltransferase assay. Type of experiment: functional. Also on record: scale not given: direction of the effect not stated beside the values. Conditions: 10 µM.
As for `Cc1cnc(CN2CCCC(c3cc(C(N)=O)[nH]n3)C2)cn1` (centres undefined), the Percent Effect was -3.01%. Same read-out and setting: to `CC(C)c1nc(C2CCCN(C(=O)c3ccnc(N(C)C)c3)C2)no1` (centres undefined) belongs -3.62%; to `Cc1cnn(CC2CCCN2C(=O)c2cccnc2N(C)C)c1` (centres undefined), 1.42%. Regarding `CC(NC(=O)NCc1cccc(Cl)c1)(C(=O)O)c1ccco1` (centres undefined), the Percent Effect was 5.32%.

The next experiment has as its target T1, Arginase-2, mitochondrial (Homo sapiens) (UniProt P78540).
T1 sequence (whole entry): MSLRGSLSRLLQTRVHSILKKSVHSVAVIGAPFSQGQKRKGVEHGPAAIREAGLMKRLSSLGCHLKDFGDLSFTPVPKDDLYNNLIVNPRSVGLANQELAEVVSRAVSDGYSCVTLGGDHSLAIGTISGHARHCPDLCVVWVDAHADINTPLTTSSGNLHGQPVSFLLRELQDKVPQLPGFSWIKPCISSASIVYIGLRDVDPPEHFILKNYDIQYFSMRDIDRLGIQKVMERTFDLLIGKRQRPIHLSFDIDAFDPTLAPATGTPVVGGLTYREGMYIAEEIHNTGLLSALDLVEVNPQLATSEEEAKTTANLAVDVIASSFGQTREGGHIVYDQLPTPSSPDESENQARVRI
As to the kind of experiment: in vitro enzyme assay to detect the production of urea directly proportional to the activity of Arginase II. The conditions noted are these: 30 µM. Also on record: scale not given: in the data most compounds retested in dose-response had high values. Type of experiment: functional.
`COc1ccccc1Oc1ncccc1CNC(=O)[C@@H](N)CCO`: the Percent Effect was -12.4%. Turning to `CC(C)CN1CCC(NC(=O)c2ccc(F)cc2Cl)CC1`, the Percent Effect came out at 5.95%.

As for `CC(C)c1ncc(CN2CCOC(C(=O)Nc3ccccc3)C2)cn1` (centres undefined), the Percent Effect was 3.78%. Same read-out and setting: under `Cn1cc(CC2CCN(C(=O)NCCCc3ccc(O)cc3)C2)cn1` (centres undefined) stands 7.03%; under `CC(=O)NCCNC(=O)c1cc(Br)c2c(c1)OCCO2`, 4.87%; under `COc1ccc(C(=O)N(CCC#N)Cc2ccccn2)cc1`, 1.62%.

`CN(C)C(=O)[C@@H]1CCO[C@@H]2CCN(CCOCc3ccccc3)C[C@H]21`: the Percent Effect is 2.7%.

As for `Cc1ccc(C(=O)N(CCC#N)Cc2ccccn2)cc1C`, the Percent Effect is 3.78%. In the case of `Cc1ccc([C@@H]2CN(S(=O)(=O)c3ccccc3)C[C@H]2N(C)C)cc1`, the Percent Effect is 3.78%. Still for that read-out and setting: under `CN1CCC(N(Cc2ccccc2F)C(=O)NCc2ccncc2)CC1` stands 5.95%; under `CN(C)C1CCCN(C(=O)CCc2csc(N)n2)CC1` (centres undefined), 1.62%.

On to `CNC(=O)[C@H]1C[C@@H]2CN(C(=O)c3ccncc3)C[C@@H]2N1S(C)(=O)=O`, for which the Percent Effect was 4.87%. Take `CNC(=O)[C@H]1C[C@@H]2CN(C(=O)c3ccsc3)C[C@@H]2N1S(C)(=O)=O`: the Percent Effect was 8.11%. Regarding `CC1=Nc2c(c(=O)[nH]n2C2CCCCC2)C(c2cccnc2)S1` (centres undefined), the Percent Effect was determined as 2.7%. For `CC[C@@H](NC(C)=O)C(=O)NCc1cccnc1Oc1ccccc1OC`, the Percent Effect turned out to be 4.87%.
